# AMA1 RON2 block – qHTS for Inhibitors of AMA1-RON; Towards Development of Antimalarial Drug Lead: Primary Screen; AlphaScreen AMA1-biotinylated RON2 peptide binding; Plasmodium falciparum AMA1 (3D7) - RON2 peptide interaction; Potency, µM (doses to about 58.2 µM), without a hit: at the top dose activity change, negative = inhibition, hits mostly inhibitors; actives 0.2% (n = 360,000);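 note: 0% = vehicle wells and -100% = peptide control; nearly all actives have a fitted effect of over 45% in size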
#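 AMA1 (3D7) with his tag at 25 nM final met compounds first, then biotinylated RON2 peptide at 25 nM; detection used donor plus acceptor beads, 10 µg/mL apiece, read by AlphaScreen after 30 min at room temperature.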
# Pf growth 96h – Primary qHTS for delayed death inhibitors of the malarial parasite plastid, 96 hour incubation. actives 6.9% (n = 320,000). AID 504834, 2011. P. falciparum luciferase reporter growth, 96 h. Potency, µM (titrated, usually from 28.7 µM), for the others: top-dose activity change, negative = inhibition, hits mostly inhibitors; note: % is set by controls: 0 for no effect and ±100 for the full control effect
#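 Luminescence readout: decreased luciferase signal marks inhibited growth of reporter-expressing P. falciparum in infected red cells (2% hematocrit, 0.05% parasitemia final), exposed to compound two generations (96 h, 37 C, 5% CO2).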
# NS1 function inh – qHTS Assay for Inhibitors of Influenza NS1 Protein Function; AID 2326, 2010; Potency, µM (top dose mostly 46.1 µM), inactives show at the highest dose activity, positive = more growth; actives 0.4% (n = 270,000); calls by dose curve; note: actives are rising curves; nearly all actives have a fitted effect of over 50% in size
#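 A cell-based growth assay was used: compounds that relieve NS1-induced slow growth of budding yeast raise OD600. Assay medium was yeast nitrogen base with ammonium sulphate and -URA supplement, pH 6.0, with 2% galactose.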
# HCV inh – qHTS Assay for Inhibitors of Hepatitis C Virus (HCV). Huh7.5.1 HCVcc-Cre infection, luciferase reporter, 44 h. Potency, µM (titrated, usually from 41.8 µM), for inactives: at the highest dose activity change, negative = inhibition, hits mostly inhibitors. actives 3.4% (n = 340,000). AID 651820, 2012; note: % is set by controls: 0 for no effect and ±100 for the full control effect
#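 Reporter virus HCVcc-Cre (~0.5 moi) infects cells exposed to compound; seeding density 1,000 cells/well with 4 h settling beforehand. Luminescence, 15 sec read, taken 44 h post-infection following a 15 min RT substrate incubation.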
# SARS PLpro yeast – qHTS of Yeast-based Assay for SARS-CoV PLP; S. cerevisiae expressing SARS-CoV PLpro, growth rescue; Potency, µM (series often up to 32.9 µM), for the others: at the highest dose activity, positive = growth rescue, most hits filed as activators; actives 0.19% (n = 330,000); calls by dose curve; note: 0% is about no effect; nearly all actives have a fitted effect of over 55% in size
# Pf growth 48h – Primary qHTS for delayed death inhibitors of the malarial parasite plastid, 48 hour incubation; P. falciparum luciferase growth in erythrocytes, 48 h; Potency, µM (highest dose often 28.7 µM), inactives show at the highest dose activity change, negative = inhibition, actives largely listed as inhibitors; actives 5.9% (n = 310,000); AID 504832, 2011; note: % is set by controls: 0 for no effect and ±100 for the full control effect
#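 Cell-based growth assay: transgenic P. falciparum expressing firefly luciferase, cultured in red cells within RPMI 1640 containing 0.5% w/v Albumax, 24 mM bicarbonate and gentamycin. A drop in luciferase activity indicates inhibition.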
# The depositor's hits bear a star; ? = inconclusive; · = no result shown; [ ] = another dose, or the depositor's remark. Hits are enriched below; roughly 12% of the tested compounds scored in any of these assays. Unless noted, calls come from the whole dose curve; as a rule, active = well fitted curve in the direction sought with a large enough effect; inconclusive = small, poorly fitted or top-dose-only effect, or another doubt; inactive = no such curve, though single readings can be large; an effect the other way counts as inactive or inconclusive. Potency is the fitted concentration of half-maximal effect.
SMILES,AMA1 RON2 block,Pf growth 96h,NS1 function inh,HCV inh,SARS PLpro yeast,Pf growth 48h
O=C(NCc1cccnc1)c1ccc(Br)o1,29%,1%,·,26%,-3%,15%
COc1ccc(C2=NOC(Cn3nc(-c4ccccc4C)cc3C(=O)O)C2)cc1 (stereo not given),18%,?,·,7%,-1%,28%
COc1ccc2nc(N/C(N)=N/C(=S)Nc3cccc(C)c3)nc(C)c2c1,-9%,20%,?,?,?,?
O=c1cccc2n1Cc1cc3ccccc3nc1-2,9%,189%,-12%,1%[8.37 µM],-9%,181%
CC(C)OCCCNC1=C(Cl)C(=O)c2ccccc2C1=O,20µM*,4.1µM*,-6%,-4%,0%,2.9µM*
COCCCNC(=O)CN1C(=O)CSc2ncccc21,3%,2.6µM*,16%,-1%,3%,7%
COc1ccc(NC(=O)NNS(=O)(=O)c2ccc(OC)c(OC)c2)c(OC)c1,11%,-26%,11%,19%,-2%,34%
Cn1c(=O)c2[nH]c(-c3ccccc3Cl)c(O)c2n(C)c1=O,-10%,13µM*,22%,30%,-8%,4.7µM*
CC(C)(C)c1ccc(CN2CCN([C@H](c3ccccc3)c3ccc(Cl)cc3)CC2)cc1,·,7.6µM*,-10%,·,·,17µM*
CCOC(=O)c1ccc(NC(=S)N(CCCN(CC)CC)Cc2ccco2)cc1,-16%,15µM*,-15%,?,-2%,?
Cc1cc2oc(=O)cc(-c3ccccc3)c2c(C)c1-c1ccc(C#N)cc1,-4%,·,·,?,24%,·
Cc1ccc(-n2nnnc2CNC(=O)c2ccc([N+](=O)[O-])o2)cc1C,-1%,?,·,22µM*,-10%,?
NC(=O)N/N=C/c1ccc(OCc2cccc(Cl)c2)cc1,8%,3%,-47%,-3%,-2%,26%
COc1ccccc1NS(=O)(=O)c1ccc(Cl)c(NC(=O)c2sc3cc(Cl)ccc3c2Cl)c1,0%,-7%,2%,-17%,0%,-29%
Cc1c(Cl)c(C(=O)N2CCCCCC2)nn1C,6%,10%,14%,-5%,-4%,5%
CNC(=S)N(C)CCc1cc2c(c(OC)c1C=C1C(=O)NC(=O)NC1=O)OCO2,-10%,5.2µM*,-1%,-12%,0%,?
O=C(Cc1ccc(Cl)cc1)NCCCn1ccnc1,-3%,?,11%,3%,-1%,?
CCCOc1ccccc1OCC(=O)Nc1cc(Cl)ccc1-n1cncn1,-14%,9.3µM*,·,?,1%,12µM*
COc1cc2cc(CN(CCc3cccc(C)c3)C(=S)NCCCN3CCOCC3)c(=O)[nH]c2cc1OC,-11%,3%,-4%,?,-2%,?
Clc1ccc(Nc2ccc(-n3ccnc3)nn2)cc1Cl,1%,1.9µM*,-77%,-6%,-27%,2.6µM*
CC(C)NC1=C(Cl)C(=O)c2ccccc2C1=O,?,0.93µM*,-85%,?,24%,·
CCC(C)(C)n1nnnc1CN(Cc1cccs1)Cc1cc2cc(OC)ccc2[nH]c1=O,-2%,·,7%,-3%,-1%,13µM*
CCCCN(CCCC)CCNC(=O)c1ccc2nc(-c3ccccc3NC(C)=O)c(=O)[nH]c2c1,-3%,5%,·,-25%,0%,2.3µM*
CCCCCn1c(=O)c(C(=O)Nc2cnccn2)c(O)c2ccccc21,43%,-16%,-4%,8.9µM*,0%,?
CC1=CC(=O)C(C(C)C)=C/C1=N/OS(=O)(=O)c1ccccc1,?,?,-101%,6.3µM*,-5%,0.47µM*
SMILES,AMA1 RON2 block,Pf growth 96h,NS1 function inh,HCV inh,SARS PLpro yeast,Pf growth 48h
Cn1c(=S)[nH]c(=O)c2ncc(=O)[nH]c21,-3%,6%,1%,8%,0%,55%
O=C(/C=C/c1ccc(Cl)cc1)c1ccc([N+](=O)[O-])o1,2%,40%,·,-4%[8.37 µM],0%,?
CC(C)CCNc1nc(N)c([N+](=O)[O-])c(NC2CCCCC2)n1,0%,?,0%,6%,2%,-30%
CCOC(=O)C1CCN(c2nc3ccccc3nc2C(C#N)C(=O)NCCc2ccccc2)CC1 (stereo not given),·,9.3µM*,-68%,·,-49%,56%
CC(C)=N/N=C(/c1ccc([N+](=O)[O-])cc1)C12CN3CN(CN(C3)C1)C2,8%,13µM*,·,5%,-4%,0%
Nc1nc(NCCOCCO)nc(NC2CCCCC2)c1[N+](=O)[O-],0%,12µM*,-6%,2%,-2%,?
C=C(CC1([C@@H](NP(=O)(c2ccccc2)c2ccccc2)[C@H]2C[C@@H]2CCCC)CC1)c1ccccc1,-11%,9.3µM*,12%,5%,10%,5.9µM*
O=C(NCCOc1ccccc1Cl)c1cccc2c1C(=O)c1ccc(Cl)cc1S2(=O)=O,-5%,38%,·,9%,-5%,0%
CCCC[C@@H]1C[C@H]1[C@@H](NC(=O)c1ccccc1)c1ccccc1C(F)(F)F,3%,?,-32%,?,3%,?
COc1cc(COCC(O)CN2CCN(CCN3C(=O)c4cccc5cccc(c45)C3=O)CC2)cc(OC)c1OC (stereo not given),-23%,?,-5%,3.5µM*,24%,?
Cc1ccc(O)c(-c2cc(C(F)(F)C(F)F)[nH]n2)c1,19%,9.3µM*,-98%,?,-12%,9.3µM*
O=C(Nc1ccccc1C(=O)Nc1ccccc1)c1ccccc1F,8%,?,-1%,-12%,0%,6%[0.00184 µM]
CCC1CSC(Nc2ccc(C(=O)/C=C/c3ccc(Oc4ccccc4)cc3)cc2)=N1 (stereo not given),-14%,6.6µM*,19%,?,-23%,10µM*
Cc1ccc(NC(=O)COc2ccccc2CNC(C)(C)CC(C)(C)C)cc1,3%,·,-10%,?,2%,7.4µM*
COc1ccc(OC)c(-n2c(-c3ccc(S(C)(=O)=O)cc3)cc(C=O)c2C)c1,-7%,?,?,10%,1%,12µM*
CC(C)[C@H](NC(=O)OC(C)(C)C)c1cc(C(=O)N[C@@H](C)c2ccccc2)c(N)s1,21%,·,·,·,·,·
O=c1c(O)cccc2cc(O)c(O)c(O)c12,2.5µM*,?,-41%,25%,-1%,9%

# Screening results (PubChem BioAssay)
